Hits are enriched below; roughly 21% of the tested compounds scored in any of these assays.
Pf growth 96h – inhibits malaria parasite growth, 96 h | P. falciparum luciferase reporter growth, 96 h | Potency, µM (highest dose often 28.7 µM), for the others: top-dose activity change, negative = inhibition, actives largely listed as inhibitors | 320,000 compounds, 6.9% hits; note: potency is the fitted concentration of half-maximal effect; % is set by controls: 0 for no effect and ±100 for the full control effect
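Readout is luminescence from an integrated firefly luciferase in P. falciparum. Red cells, 2% hematocrit and 0.05% parasitemia final, were cultured with compound through two parasite generations (96 hours) at 37 C, 5% CO2.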
SARS PLP yeast – blocks SARS-CoV papain-like protease in a yeast assay. S. cerevisiae expressing SARS-CoV PLpro, growth rescue. Potency, µM (doses to about 32.9 µM), for inactives: at the top dose activity, positive = growth rescue, actives largely listed as activators. 330,000 compounds, 0.19% hits. AID 485353; calls by dose curve; note: potency is the fitted concentration of half-maximal effect; 0% is about no effect; nearly all actives have a fitted effect of over 55% in size
Shiga inhibitor – inhibitors of Shiga toxin in Vero cells | Vero cells, Shiga toxin protein synthesis inhibition reporter | 290,000 compounds, 9.2% hits | inhibition, % at 38.7 µM | AID 2315; in the data active = inhibition mostly above about 28%, no sharp cut-off; inactive = mostly below about 43%; note: 0% is about no effect
NS1 function inh – inhibitors of influenza NS1 protein function; AID 2326; Potency, µM (highest dose often 46.1 µM), for inactives: top-dose activity, positive = more growth; 270,000 compounds, 0.4% hits; calls by dose curve; note: potency is the fitted concentration of half-maximal effect; actives are rising curves; nearly all actives have a fitted effect of over 50% in size
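Compounds were scored for reversing the slow growth caused by influenza A NS1 in S. cerevisiae, measured by optical density at 600 nm. Assay medium contained 2% galactose at pH 6.0; NS1-free yeast of the same strain were the positive control.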
Pf growth 48h – inhibits P. falciparum growth in the first generation, 48 h. P. falciparum luciferase growth in erythrocytes, 48 h. Potency, µM (doses to about 28.7 µM), inactives show at the highest dose activity change, negative = inhibition, most hits filed as inhibitors. 310,000 compounds, 5.9% hits; note: potency is the fitted concentration of half-maximal effect; % is set by controls: 0 for no effect and ±100 for the full control effect
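Parasite viability was followed by luminescence of a genomically integrated firefly luciferase. Cultures held 0.1% parasitemia at 2% hematocrit (final), incubated under 5% CO2 at 37 C.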
Cycloheximide cs – affects cycloheximide protein synthesis inhibition readout, counter-screen; cell reporter, cycloheximide protein synthesis inhibition counterscreen; max response, %; 300,000 compounds, 12% hits; AID 2314; in the data active = max response mostly above about 13%, no sharp cut-off; inactive = mostly below about 14%; note: read at 38.3 µM for the half of the compounds with a filed dose; 0% is about no effect
Numbers without * were called inactive; u = inconclusive; x = no result given; [ ] = another dose, or the depositor's remark. Unless noted, calls come from the whole dose curve; as a rule, active = well fitted inhibition curve with a large enough effect; inconclusive = small, poorly fitted or top-dose-only effect, or another doubt; inactive = no such curve, though single readings can be large or run the other way.

SMILES	Pf growth 96h	SARS PLP yeast	Shiga inhibitor	NS1 function inh	Pf growth 48h	Cycloheximide cs
CCOC(=O)CC(=O)CSc1n[nH]c(=O)[nH]c1=O	21%	-1%	3	-1%	4%	2
CCCN(CC1CC1)C(=O)CCc1nnc(C(OC)c2ccccc2)o1 (stereo not drawn)	u	1%	46*	4%	-12%	11
COc1ccc(CN(C)C(=O)CCc2ccc(S(=O)(=O)N3CCCCCC3)cc2)c(OC)c1	u	-1%	x	x	13µM*	x
S=C1NCCNC(=S)NCCOCCOCCOCCN1	u	5%	-9	x	-4%	18
Cc1ccc(C)c(NC(=O)/C(C#N)=C/c2ccc[nH]2)c1	0%	-3%	11	-14%	7%	33*
O=C(Nc1cccc2ncccc12)c1ccc(Cl)cc1	6.6µM*	0%	-6	6%	u	-3
O=C(COC(=O)c1ccccc1Br)NCCN1C(=O)CSC1=O	53%	-6%	109*	x	81%	20*
CCCCC(=O)N/N=C/c1sccc1C	59%	0%	-13	3%	32%	9
Clc1cccc(CN2CCCCCCC2)c1Cl	-11%	1%	-15	-1%	3%	-5
COc1ccc(-n2c(SCC(=O)Nc3cccc4ccccc34)nc(O)cc2=O)cc1	0.29µM*	0%	17	25%	2.1µM*	-2
Cc1ccc(S(=O)(=O)N(C)CC(=O)OCC(=O)c2ccc3c(c2)NC(=O)CO3)cc1	x	-9%	x	x	x	x
CCCc1nc2ccc(NC(=O)c3cccs3)cc2c(=O)n1Cc1ccccc1Cl	u	-1%	1	2%	1.9µM*	12
CC1(C)CC(=O)c2sc(NC(=O)c3ccc4ncsc4c3)nc2C1	44%	-6%	62*	0%	42%	24*
Cc1ccc(S(=O)(=O)NCC(c2ccccc2)N2CCN(CCC#N)CC2)cc1 (stereo not drawn)	x	24%	3	-1%	u	-3
CC1CCN(CCCNC(=O)C2CCC(CNS(=O)(=O)c3ccccc3)CC2)CC1 (stereo not drawn)	12µM*	0%	-4	-13%	21%	-3
OCCN(Cc1ccccc1)C(=S)Nc1ccc(Cl)cc1Cl	37%	-2%	20	x	68%	14
CC(=O)c1cccc(Nc2cc(C)nc3c(C)cccc23)c1	-105%	2%	20	0%	12µM*	5
COc1cc(C(=O)Nc2cccc(NC(=O)c3ccccc3)c2)cc(OC)c1OC	u	-4%	25	1%	u	1
CCCCCCCCCn1cc(C(C)=O)c(=O)[nH]c1=O	145%	4%	-8	-7%	36%	-1
COC(=O)c1cc[n+](CC(=O)c2ccccc2)cc1	x	2%	24	15%	23%	26*
O=[N+]([O-])c1ccc(Sc2nc3ccccc3o2)c([N+](=O)[O-])c1	u	-37%	55*	-161%	x	10
COC(=O)c1ccc2nc(Nc3nc4ccc(F)cc4s3)sc2c1	28%	-28%	-34	5%	41%	28*
CCCn1cnc2c(oc3ccccc32)c1=O	u	-3%	39*	-1%	74%	29*
CN(C)C(=O)CCc1ccc2c3c([nH]c2c1)[C@]1(C)[C@@H](C(=O)N2CCOCC2)C[C@H](CC(=O)NCCN2CCOCC2)C(=O)N1CC3	x	-3%	x	x	x	x
CN(C(=O)COC(=O)c1ccccc1Cc1ccccc1)C1CCS(=O)(=O)C1 (stereo not drawn)	5%	-4%	15	-8%	66%	9
SMILES	Pf growth 96h	SARS PLP yeast	Shiga inhibitor	NS1 function inh	Pf growth 48h	Cycloheximide cs
Cc1cc(C)n2c(nc3ccccc32)c1C(=O)NN	u	-1%	18*	8%	-11%	45*
CC(=O)N1c2ccc(S(=O)(=O)NCC3CCC(C(=O)N(C)Cc4ccccc4)CC3)cc2CC1C (stereo not drawn)	u	1%	2	-5%	13µM*	1
O=C(CCCSc1nc2ccccc2[nH]1)N1CCN(c2ccccc2)CC1	u	3%	55	-23%	u	2
Cc1cc(N2CCCCC2)n2nc(C)c(-c3ccccc3)c2n1	u	7%	49	-2%	u	6
O=C(CCS(=O)(=O)c1cccs1)N1CCCC1	21%	0%	63*	6%	44%	18*
CCn1c(NCc2ccc(N(C)C)cc2)nc2ccccc21	u	0%	35*	-6%	47%	30*
O=C(CSc1nc2cccnc2n1Cc1ccccc1)NC1CCCCC1	u	-15%	-4	-3%	10µM*	-3
Fc1ccc(NCc2nnc(SCc3ccccc3)o2)cc1	u	-2%	15	-6%	13%	12
Cc1ccc(C(=O)C2=C(O)C(=O)N(CCN(C)C)C2c2ccccn2)o1 (stereo not drawn)	x	x	x	6%	x	x
COc1ccccc1NS(=O)(=O)c1cccc(C(=O)N2CCCCCCC2)c1	-14%	-6%	x	x	-2%	x
Cn1c(N)c(C(=O)COC(=O)COc2cc(Cl)c(Cl)cc2Cl)c(=O)n(C)c1=O	x	-14%	x	x	x	x
CC(=O)c1cn(CCCOc2ccccc2)c2ccccc12	15%	-2%	21	-41%	u	21*
COc1ccc(CCNC(=O)C(=O)Nc2ccc3c(c2)OCO3)cc1OC	9%	1%	-4	6%	-6%	2
CCC(C)NC(=O)C1CC(c2cccc(OC)c2)=NO1 (stereo not drawn)	10µM*	-1%	14	0%	9%	-4
O=C(Nc1ccccc1-c1nc2ccccc2o1)c1ccc2c(c1)OCCO2	x	x	x	4%	x	x
Cc1cccc(C(=O)N2CCC(=O)N(C(COCc3ccccc3)Cc3ccccc3)CC2)c1 (stereo not drawn)	13µM*	u	-22	-9%	-23%	-3
COC(=O)C1=C(C)N(C)C(=O)NC1c1ccccc1 (stereo not drawn)	57%	-2%	-12	6%	-6%	-5
COc1ccc(/C=C(\C#N)C(=O)Nc2ccccn2)cc1	-11%	16%	84	-1%	-11%[0.00184 µM]	21*
